The values below come from PubChem BioAssay (NCI).

Test systems include T-47D breast; BT-549 breast; MDA-MB-435 melanoma; SW-620 colon; MCF7 breast; HCT-116 colon; HCC-2998 colon; KM12 colon.
What all share (experiment): NCI-60 one-dose screen, 48 h (100 = growth as untreated, 0 = no growth, -100 = all killed)
Common to all, as to conditions: 10 µM unless noted

Molecules are shown by their SMILES. Compounds without any hit were thinned out: in the full panel of roughly 83,000, 20% have a hit.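 Interpretation: 100, growth as untreated; towards 0, rising growth inhibition; 0, no net growth; 0 to -100, cell death. Compounds scoring below 10 were considered active.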 Values without a mark were called inactive. Calls of active or inactive are those of the source.

On to `COc1ccc(C/C(C)=C(\c2ccc(Cl)cc2)c2ccc(OCCN3CCCCCC3)cc2)cc1`, for which the growth in the test with T-47D breast is 56.8%; in the test on BT-549 breast, 94.9%; in the test on MDA-MB-435 melanoma, 88.7%; in the test on SW-620 colon it was 58.4%; in the test with MCF7 breast, 62.7%; with HCT-116 colon, 56.5%. The growth in the test with HCC-2998 colon is 83.1%; in the test with KM12 colon, 73.9%.
On to `Cc1ccc2c(c1)C(=O)c1c-2c(OCCCN(C)C)nc2ccccc12`, for which the growth in the test on T-47D breast was 63.4%; in the test on BT-549 breast, 71.5%; in the test on MDA-MB-435 melanoma, -32.1% (active); in the test on SW-620 colon, -57.3% (active); in the test on MCF7 breast, -75.8% (active); in the test with HCT-116 colon, 21%. Further, the growth in the test on HCC-2998 colon was -15.2% (active); in the test on KM12 colon it was -46.4% (active).
As for `CCCCCCCCCCCCS(=O)CC(C)O` (configuration not stated), the growth in the test on T-47D breast was 98.2%; in the test with BT-549 breast, 109%; in the test with MDA-MB-435 melanoma, 96.3%; in the test with SW-620 colon, 106%; with MCF7 breast it was 93.2%; with HCT-116 colon it was 109%. Also, the results for the growth in the test with HCC-2998 colon and in the test on KM12 colon were 111% and 116%, respectively.
On to `O=C1/C(=C/c2ccc(Cl)cc2Cl)CN(S(=O)(=O)c2ccccc2)C/C1=C\c1ccc(Cl)cc1Cl`, for which the growth is 23.7% with T-47D breast; -72.8% (active) in the test with BT-549 breast; 3.98% (active) with MDA-MB-435 melanoma; -15.2% (active) in the test with SW-620 colon; 13.9% in the test on MCF7 breast; -84% (active) in the test with HCT-116 colon. In addition, the results for the growth with HCC-2998 colon and in the test on KM12 colon were -15.3% (active) and -57.2% (active), respectively.
Take `CC#CC#Cc1cccc(=O)o1`: the growth in the test with T-47D breast is 59.9%; in the test with BT-549 breast, 38.1%; with MDA-MB-435 melanoma, 15.2%; in the test with SW-620 colon, 27.3%; with MCF7 breast, 29%; in the test with HCT-116 colon, 30.9%. Moreover, the growth in the test on HCC-2998 colon is 95.8%; in the test with KM12 colon, 58.8%.
In the case of `O=C1c2cc3c(cc2-c2c1c1cc(Cl)c(Cl)cc1c(=O)n2CCCn1ccnc1)OCO3`, the growth is 0.538% (active) in the test with T-47D breast; 19.1% with BT-549 breast; 18.5% in the test on MDA-MB-435 melanoma; 25.6% with SW-620 colon; 1.23% (active) with MCF7 breast; 3.49% (active) in the test on HCT-116 colon. The growth in the test on HCC-2998 colon was 28.6%; in the test on KM12 colon, 6% (active).
As for `COc1ccc(S(=O)(=O)NCCCNc2nccc(-c3c(-c4cccc(N)c4)nc4sccn34)n2)cc1`, the growth was 63% in the test with T-47D breast; 102% in the test on BT-549 breast; 70.2% with MDA-MB-435 melanoma; 138% in the test on SW-620 colon; 69.3% in the test with MCF7 breast; 99.2% in the test on HCT-116 colon. The growth in the test with HCC-2998 colon is 144%; in the test on KM12 colon, 39.4%.
As for `COc1ccc2[nH]c(=O)c(/C=C/C(=O)c3ccc(Nc4nccc(-c5ccc6ccccc6c5)n4)cc3)cc2c1`, the growth was 97.2% in the test with T-47D breast; 98.9% in the test on BT-549 breast; 108% in the test on MDA-MB-435 melanoma; 97.1% with SW-620 colon; 92.8% in the test with MCF7 breast; 91.1% in the test with HCT-116 colon. Also, the growth was 104% in the test with HCC-2998 colon and 93.3% in the test on KM12 colon.
For `COc1cccc(NC(=O)c2sc3nc4c(cc3c2N)CN(Cc2ccccc2)CC4)c1`, the growth with T-47D breast is 66.1%; in the test with BT-549 breast, 65.5%; with MDA-MB-435 melanoma it was 4.27% (active); with SW-620 colon, 54.4%; with MCF7 breast it was 49.5%; with HCT-116 colon, 58.1%. Also, the growth with HCC-2998 colon was 77.3%; with KM12 colon it was 48.2%.
Turning to `CCOC(=O)c1nc(Nc2cc(C)[nH]n2)c2ccccc2n1`, the growth in the test on T-47D breast is 82.3%; in the test with BT-549 breast, 96.8%; in the test with MDA-MB-435 melanoma, 96.8%; with SW-620 colon, 104%; with MCF7 breast, 81.5%; in the test on HCT-116 colon, 76.6%. In addition, the growth was 107% in the test on HCC-2998 colon and 36.9% in the test on KM12 colon.
With `NS(=O)(=O)c1ccc(-n2ncc3c(=O)[nH]c(CN4CCN(c5cc6c(cc5F)c(=O)c(C(=O)O)cn6C5CC5)CC4)nc32)cc1`, the growth in the test with T-47D breast is 106%; in the test on BT-549 breast it was 68.9%; with MDA-MB-435 melanoma, 99.9%; with SW-620 colon, 98.8%; in the test with MCF7 breast it was 94.9%; in the test on HCT-116 colon, 100%. Also, the growth was 93.9% in the test on HCC-2998 colon and 102% with KM12 colon.
For `CC/C=C\C[C@H](O)C/C=C1/C(=O)C=C[C@@H]1C/C=C\CCCC(N)=O`, the growth was 1.28% (active) in the test on T-47D breast; -12.6% (active) in the test with BT-549 breast; 23.5% in the test with MDA-MB-435 melanoma; 5.37% (active) in the test on SW-620 colon; 7.66% (active) in the test with MCF7 breast; -69% (active) with HCT-116 colon. The growth with HCC-2998 colon is -73.6% (active); in the test on KM12 colon, -38.7% (active).
For `O=C(Cn1cc(CN2C(=O)c3ccccc3S2(=O)=O)nn1)Nc1ccc([N+](=O)[O-])cc1Cl`, the growth is 76.9% with T-47D breast; 103% in the test with BT-549 breast; 103% in the test with MDA-MB-435 melanoma; 98.1% with SW-620 colon; 83% with MCF7 breast; 103% with HCT-116 colon. The growth in the test on HCC-2998 colon is 98.4%; in the test with KM12 colon it was 93.8%.
Regarding `CCN(CC)CC(O)CNc1c2ccc([N+](=O)[O-])cc2nc2cc(OC)c(OC)cc12` (configuration not stated), the growth in the test on T-47D breast is -27.9% (active); in the test on BT-549 breast, -69.8% (active); with MDA-MB-435 melanoma, -88.4% (active); in the test with SW-620 colon, 4.13% (active); with MCF7 breast it was -22.9% (active); with HCT-116 colon it was -23.5% (active). The growth with HCC-2998 colon was -68.2% (active); in the test with KM12 colon it was -37.5% (active).
For the compound `CCOC(=O)c1c2c(n3ccc(NC(=O)CCN4CCOCC4)cc13)C(=O)c1ncccc1C2=O`, the growth in the test with T-47D breast was 32.6%; in the test with BT-549 breast it was 58.3%; in the test on MDA-MB-435 melanoma it was 19.4%; in the test with SW-620 colon, 37.2%; with MCF7 breast it was -31.7% (active); with HCT-116 colon it was 21.8%. For the same compound, the values for the growth in the test with HCC-2998 colon and in the test with KM12 colon were 42.5% and 46.2%, respectively.
Consider `CCCCNC(=O)NS(=O)(=O)c1ccc(N2N=C(c3cc(C)ccc3C)CC2c2cc(OC)c(OC)c(OC)c2)cc1` (configuration not stated), for which the growth was 38.4% with T-47D breast; 20.6% with BT-549 breast; -46.2% (active) in the test on MDA-MB-435 melanoma; 24.4% in the test with MCF7 breast; 32.3% in the test on HCT-116 colon; -1.57% (active) with HCC-2998 colon. For the same compound, the growth in the test on KM12 colon is 46.1%.
